From the supplement of paper PMC12819154, “High-throughput peptide-centric local stability assay extends protein–ligand identification to membrane proteins, tissues and bacteria” (Nature Structural & Molecular Biology, 2025)

These targets were tested with CN[C@@H]1C[C@H]2O[C@@](C)([C@@H]1OC)n1c3ccccc3c3c4c(c5c6ccccc6n2c5c31)C(=O)NC4 [staurosporine] (assay: log2 fold change of tryptic peptide abundance, ligand vs vehicle (limited proteolysis) (log2 ratio); higher = more trypsin-susceptible (destabilized)). Details: ligand concentration: 20 uM; sample: mouse liver crude lysate; replicate design: treated separately.

Sequence of UniProt Q9JM52 (Q9JM52 whole entry): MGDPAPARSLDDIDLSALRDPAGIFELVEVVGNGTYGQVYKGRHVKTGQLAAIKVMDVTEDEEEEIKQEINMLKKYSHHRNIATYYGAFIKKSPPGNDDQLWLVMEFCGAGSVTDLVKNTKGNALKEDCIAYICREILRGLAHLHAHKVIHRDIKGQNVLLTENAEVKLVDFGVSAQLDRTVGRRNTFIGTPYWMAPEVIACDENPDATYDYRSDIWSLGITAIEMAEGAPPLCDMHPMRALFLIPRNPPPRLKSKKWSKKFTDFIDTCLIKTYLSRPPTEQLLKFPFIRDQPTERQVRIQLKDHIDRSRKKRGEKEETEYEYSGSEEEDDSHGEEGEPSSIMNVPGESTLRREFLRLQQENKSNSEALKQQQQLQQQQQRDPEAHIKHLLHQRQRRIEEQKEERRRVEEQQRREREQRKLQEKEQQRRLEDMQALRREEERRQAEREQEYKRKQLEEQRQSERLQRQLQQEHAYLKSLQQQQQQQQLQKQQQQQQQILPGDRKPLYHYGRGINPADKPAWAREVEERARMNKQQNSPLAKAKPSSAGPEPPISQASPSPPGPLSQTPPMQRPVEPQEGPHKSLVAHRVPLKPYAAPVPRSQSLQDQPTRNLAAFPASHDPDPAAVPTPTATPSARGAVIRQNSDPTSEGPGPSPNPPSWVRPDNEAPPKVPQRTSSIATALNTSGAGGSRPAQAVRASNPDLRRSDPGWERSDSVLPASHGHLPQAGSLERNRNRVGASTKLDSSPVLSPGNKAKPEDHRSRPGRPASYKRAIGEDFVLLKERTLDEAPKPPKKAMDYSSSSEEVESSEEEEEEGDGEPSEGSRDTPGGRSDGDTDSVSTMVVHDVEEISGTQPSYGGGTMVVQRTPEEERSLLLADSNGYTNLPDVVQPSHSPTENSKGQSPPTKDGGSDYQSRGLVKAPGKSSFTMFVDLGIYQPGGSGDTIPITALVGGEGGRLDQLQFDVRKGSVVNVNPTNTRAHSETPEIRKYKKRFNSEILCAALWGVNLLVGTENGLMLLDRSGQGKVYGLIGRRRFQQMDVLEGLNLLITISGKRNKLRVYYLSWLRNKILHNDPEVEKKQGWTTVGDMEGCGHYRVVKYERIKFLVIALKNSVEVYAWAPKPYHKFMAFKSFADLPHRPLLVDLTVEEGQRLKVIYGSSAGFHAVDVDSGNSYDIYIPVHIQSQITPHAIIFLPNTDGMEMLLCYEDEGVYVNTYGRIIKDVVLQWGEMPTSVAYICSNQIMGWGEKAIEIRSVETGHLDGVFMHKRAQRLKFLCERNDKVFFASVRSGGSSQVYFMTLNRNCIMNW
Sequence of UniProt Q8BK48 (Q8BK48 whole entry): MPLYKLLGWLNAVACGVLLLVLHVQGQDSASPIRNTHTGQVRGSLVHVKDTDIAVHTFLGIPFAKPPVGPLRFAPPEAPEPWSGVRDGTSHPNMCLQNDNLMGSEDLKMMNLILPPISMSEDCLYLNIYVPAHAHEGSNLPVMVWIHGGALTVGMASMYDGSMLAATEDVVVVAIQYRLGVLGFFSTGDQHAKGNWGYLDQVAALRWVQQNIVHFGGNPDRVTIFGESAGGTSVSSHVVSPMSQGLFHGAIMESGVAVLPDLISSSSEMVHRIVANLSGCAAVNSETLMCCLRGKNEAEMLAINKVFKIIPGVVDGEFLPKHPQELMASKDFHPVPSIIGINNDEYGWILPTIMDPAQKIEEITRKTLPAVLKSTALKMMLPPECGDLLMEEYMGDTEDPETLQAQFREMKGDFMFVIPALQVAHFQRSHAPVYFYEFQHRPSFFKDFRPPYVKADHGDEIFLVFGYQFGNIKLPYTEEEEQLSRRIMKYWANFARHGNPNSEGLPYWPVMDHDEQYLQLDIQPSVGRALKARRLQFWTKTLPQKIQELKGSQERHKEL
Sequence of UniProt O09110 (O09110 whole entry): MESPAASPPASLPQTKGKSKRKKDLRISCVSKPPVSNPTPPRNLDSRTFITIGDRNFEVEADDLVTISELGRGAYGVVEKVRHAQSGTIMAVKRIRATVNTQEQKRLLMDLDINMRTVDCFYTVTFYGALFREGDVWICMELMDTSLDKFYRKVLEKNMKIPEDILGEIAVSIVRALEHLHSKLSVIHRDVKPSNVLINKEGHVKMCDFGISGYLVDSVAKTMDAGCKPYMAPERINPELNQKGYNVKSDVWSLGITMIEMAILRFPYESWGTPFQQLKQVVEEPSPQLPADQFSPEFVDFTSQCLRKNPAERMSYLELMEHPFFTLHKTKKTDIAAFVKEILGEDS
Sequence of UniProt P97872 (P97872 whole entry): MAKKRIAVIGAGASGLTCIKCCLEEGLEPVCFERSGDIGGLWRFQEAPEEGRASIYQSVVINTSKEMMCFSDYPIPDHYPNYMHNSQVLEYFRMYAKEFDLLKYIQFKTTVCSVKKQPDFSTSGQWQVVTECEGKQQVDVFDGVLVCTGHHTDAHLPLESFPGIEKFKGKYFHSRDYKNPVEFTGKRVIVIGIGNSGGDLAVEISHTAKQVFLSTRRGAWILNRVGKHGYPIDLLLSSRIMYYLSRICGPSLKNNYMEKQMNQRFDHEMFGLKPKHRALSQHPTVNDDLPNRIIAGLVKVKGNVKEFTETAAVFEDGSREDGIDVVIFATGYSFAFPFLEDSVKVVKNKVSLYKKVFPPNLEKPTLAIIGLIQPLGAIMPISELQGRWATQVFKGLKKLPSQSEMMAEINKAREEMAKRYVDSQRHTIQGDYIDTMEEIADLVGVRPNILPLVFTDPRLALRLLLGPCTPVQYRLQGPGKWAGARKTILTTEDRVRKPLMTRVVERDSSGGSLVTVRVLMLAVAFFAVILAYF
Sequence of UniProt Q7TMR0 (Q7TMR0 whole entry): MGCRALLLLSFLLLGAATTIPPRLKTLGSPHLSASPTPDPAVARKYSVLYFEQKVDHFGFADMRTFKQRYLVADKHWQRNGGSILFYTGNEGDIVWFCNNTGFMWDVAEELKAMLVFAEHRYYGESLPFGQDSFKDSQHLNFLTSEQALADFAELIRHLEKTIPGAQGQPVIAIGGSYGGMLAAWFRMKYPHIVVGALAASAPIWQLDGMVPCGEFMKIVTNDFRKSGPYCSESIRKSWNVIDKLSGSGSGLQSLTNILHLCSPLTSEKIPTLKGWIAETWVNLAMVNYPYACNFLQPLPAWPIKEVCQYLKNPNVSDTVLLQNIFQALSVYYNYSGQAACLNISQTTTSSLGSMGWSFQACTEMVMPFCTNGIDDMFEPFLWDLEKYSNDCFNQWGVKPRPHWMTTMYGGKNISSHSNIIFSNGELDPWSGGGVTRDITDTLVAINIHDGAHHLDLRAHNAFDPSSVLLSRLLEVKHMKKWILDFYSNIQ
Sequence of UniProt Q9ERK4 (Q9ERK4 whole entry): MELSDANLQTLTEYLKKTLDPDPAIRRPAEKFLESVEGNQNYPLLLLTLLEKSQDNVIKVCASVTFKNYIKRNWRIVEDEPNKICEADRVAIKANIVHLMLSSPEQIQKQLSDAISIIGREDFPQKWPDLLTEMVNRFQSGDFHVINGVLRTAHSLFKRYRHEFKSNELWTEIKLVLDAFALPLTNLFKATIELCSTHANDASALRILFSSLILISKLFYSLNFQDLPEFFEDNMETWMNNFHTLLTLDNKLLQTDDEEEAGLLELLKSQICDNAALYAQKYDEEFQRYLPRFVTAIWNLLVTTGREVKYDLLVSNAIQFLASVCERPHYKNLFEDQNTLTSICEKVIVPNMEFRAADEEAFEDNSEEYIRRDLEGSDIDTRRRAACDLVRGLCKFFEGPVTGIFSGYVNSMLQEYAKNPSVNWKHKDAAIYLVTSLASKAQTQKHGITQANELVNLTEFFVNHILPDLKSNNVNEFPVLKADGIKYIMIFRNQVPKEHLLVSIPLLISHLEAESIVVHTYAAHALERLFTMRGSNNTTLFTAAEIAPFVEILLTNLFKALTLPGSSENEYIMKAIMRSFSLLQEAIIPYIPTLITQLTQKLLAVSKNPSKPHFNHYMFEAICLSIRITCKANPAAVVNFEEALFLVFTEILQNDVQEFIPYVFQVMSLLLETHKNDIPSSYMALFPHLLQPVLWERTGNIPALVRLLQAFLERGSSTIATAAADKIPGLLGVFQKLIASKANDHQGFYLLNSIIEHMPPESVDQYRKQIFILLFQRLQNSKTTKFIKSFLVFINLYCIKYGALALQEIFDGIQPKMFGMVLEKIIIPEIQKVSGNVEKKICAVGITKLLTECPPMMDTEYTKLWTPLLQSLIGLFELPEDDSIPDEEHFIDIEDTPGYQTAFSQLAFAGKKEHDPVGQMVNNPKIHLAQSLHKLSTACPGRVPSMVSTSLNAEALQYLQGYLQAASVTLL
Sequence of UniProt Q8BHC4 (Q8BHC4 whole entry): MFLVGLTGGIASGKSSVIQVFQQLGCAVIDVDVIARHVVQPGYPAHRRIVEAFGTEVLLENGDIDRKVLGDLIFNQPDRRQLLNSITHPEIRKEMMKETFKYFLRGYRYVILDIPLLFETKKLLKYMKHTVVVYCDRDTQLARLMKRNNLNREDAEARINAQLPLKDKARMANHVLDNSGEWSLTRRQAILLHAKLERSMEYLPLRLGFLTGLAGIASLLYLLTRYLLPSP
Sequence of UniProt Q91XD8 (Q91XD8 whole entry): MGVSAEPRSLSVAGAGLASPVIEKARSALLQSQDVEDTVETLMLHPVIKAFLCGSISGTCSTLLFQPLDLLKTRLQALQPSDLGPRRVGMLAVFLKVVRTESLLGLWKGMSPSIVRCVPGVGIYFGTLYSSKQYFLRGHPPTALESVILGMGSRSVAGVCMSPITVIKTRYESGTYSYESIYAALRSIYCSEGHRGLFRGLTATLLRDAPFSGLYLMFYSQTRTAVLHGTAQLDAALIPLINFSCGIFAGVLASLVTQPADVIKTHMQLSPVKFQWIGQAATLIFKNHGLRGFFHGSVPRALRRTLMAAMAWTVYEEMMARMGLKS

Question: How did the log2 fold change turn out when “UniProt Q8BK48 (peptide sequence: DFRPPYVK, peptide start residue: 447)” was run?
Answer: The log2 fold change was -1.1.

Question: For “UniProt O09110 (peptide sequence: TFITIGDR, peptide start residue: 48)”, which log2 fold change is on record?
Answer: Its log2 fold change is -0.503.

Question: For “UniProt Q9JM52 (peptide sequence: GNALKEDCIAYICR, peptide start residue: 122)”, which log2 fold change is on record?
Answer: Its log2 fold change is -0.672.

Question: Which log2 fold change does the source give for “UniProt Q922S4 (peptide sequence: AMGNRPMEMMDR, peptide start residue: 838)” here?
Answer: The log2 fold change was 0.447.

Question: “UniProt Q9ERK4 (peptide sequence: LLQAFLER, peptide start residue: 707)” was tested. Which log2 fold change did it give?
Answer: Its log2 fold change is 0.291.

Question: “UniProt P31324 (peptide sequence: LKVVDVIGTK, peptide start residue: 284)” was tested. Which log2 fold change did it give?
Answer: Its log2 fold change is 1.51.

Question: Which log2 fold change does the source give for “UniProt Q9JK48 (peptide sequence: NFIEGDYK, peptide start residue: 149)” here?
Answer: The log2 fold change was 0.247.

Question: For “UniProt Q8BHC4 (peptide sequence: HVVQPGYPAHR, peptide start residue: 37)”, which log2 fold change is on record?
Answer: Its log2 fold change is 0.384.

Question: For “UniProt Q6PDN3 (peptide sequence: VSDVYDIEER, peptide start residue: 1482)”, which log2 fold change is on record?
Answer: The log2 fold change was -1.2.

Question: “UniProt Q91XD8 (peptide sequence: LQALQPSDLGPR, peptide start residue: 75)” was tested. Which log2 fold change did it give?
Answer: Its log2 fold change is -0.916.

Question: How did the log2 fold change turn out when “UniProt Q7TMR0 (peptide sequence: AHNAFDPSSVLLSR, peptide start residue: 459)” was run?
Answer: The log2 fold change was 0.784.

Question: For “UniProt P97872 (peptide sequence: DSSGGSLVTVR, peptide start residue: 507)”, which log2 fold change is on record?
Answer: The log2 fold change was -1.1.
